High-throughput results: PubChem, several laboratories
The list is not random: actives were taken first. Their share in the collection is about 28%.
PLK1 kinase inh – human PLK1 kinase inhibitors, primary screen, biochemical, TR-FRET. Serine/threonine-protein kinase PLK1 (Homo sapiens), P53350. recombinant PLK1 kinase, TR-FRET peptide phosphorylation. inhibition, % at 10 µM. 97,000 tested, 0.53% active. AID 619, 2007;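 active means inhibition of 50% or more in the single-concentration screen; inactive means inhibition below 50%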;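 further: 0% = DMSO max control and 100% = H-89 dihydrochloride min control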
CYP2C9 activ – human CYP2C9 activators, primary screen, biochemical, luminescence; recombinant CYP2C9, luciferin-H conversion; stronger effect = higher value; factor 1 = untreated enzyme, 0 = blocked; 96,000 tested, 1.4% active; Cytochrome P450 2C9 (Homo sapiens), P11712; AID 1024, 2008; activation factor at 5 µM;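 active means activation factor of 2 or more for CYP2C9 at a 5 µM dose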;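 further: 0 = sulfaphenazole-blocked wells and 1 = vehicle-only wells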
Target sequence (P11712 whole entry, looked up): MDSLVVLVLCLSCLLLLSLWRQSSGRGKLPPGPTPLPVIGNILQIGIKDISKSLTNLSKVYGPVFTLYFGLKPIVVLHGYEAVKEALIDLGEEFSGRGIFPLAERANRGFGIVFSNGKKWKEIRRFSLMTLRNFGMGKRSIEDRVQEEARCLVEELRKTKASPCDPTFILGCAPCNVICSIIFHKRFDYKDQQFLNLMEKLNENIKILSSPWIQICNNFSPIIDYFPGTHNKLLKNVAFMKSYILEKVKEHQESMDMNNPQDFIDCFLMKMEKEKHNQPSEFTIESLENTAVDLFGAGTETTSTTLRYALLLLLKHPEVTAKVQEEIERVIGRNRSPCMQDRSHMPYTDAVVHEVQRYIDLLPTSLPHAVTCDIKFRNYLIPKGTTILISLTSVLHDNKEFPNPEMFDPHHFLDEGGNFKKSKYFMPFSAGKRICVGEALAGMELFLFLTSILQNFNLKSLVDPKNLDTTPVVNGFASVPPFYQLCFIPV
CYP2C9 inhib – blockers of cytochrome P450 2C9 activity – biochemical, luminescence, ADME assay, primary screen. P11712. CYP2C9 Supersomes, luciferin-H conversion. inhibition, % at 5 µM. 96,000 tested, 20% active;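 active means blocking of liver enzyme CYP2C9 beyond about 50% at 5 µM, limit read from the data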
CYP2C19 activ – human CYP2C19 activators, primary screen, biochemical, luminescence; Cytochrome P450 2C19 (Homo sapiens), P33261; recombinant CYP2C19, luciferin-H EGE luminescence; stronger effect = higher value; 0 = fully inhibited enzyme, 1 = untreated enzyme; AID 1025, 2008; activation factor at 5 µM; 96,000 tested, under 10 active;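 active means activation factor of at least 2 at 5 µM in the primary screen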;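 further: 0 = wells with 2.5 mM tranylcypromine and 1 = vehicle-only wells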
CYP2C19 inh – blockers of cytochrome P450 2C19 activity – biochemical, luminescence, ADME assay, primary screen; 96,000 tested, 21% active; inhibition, % at 5 µM; CYP2C19 Supersomes, luciferin-H EGE luminescence, 30 min; P33261;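 active means CYP2C19 inhibition above a set limit at 5 µM in the primary screen, cut at about 50% in these data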;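 further: plate controls were negative control wells for no effect and 2.5 mM tranylcypromine positive control for full effect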
Plk1 PBD FP – Plk1 polo box domain binding inhibitors, primary screen, biochemical, fluorescence polarization; Plk1 PBD phosphopeptide binding; inhibition, %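 (tested at about 20 µM)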; 97,000 tested, 0.13% active; AID 693, 2007; in the data active means inhibition above about 34%, passing the limit was not always enough
The depositor's hits bear a star; · = not tested or not shown.

SMILES	PLK1 kinase inh	CYP2C9 activ	CYP2C9 inhib	CYP2C19 activ	CYP2C19 inh	Plk1 PBD FP
COC(=O)N1CCN(c2ccc(Cl)c(Cl)c2)CC1	-7.7	0.7	28.3	0.3	66.3*	20.3
O=C(COc1cccc2cccnc12)N1CCc2ccccc2C1	1.1	3.2*	-222.7	0.1	87.9*	10.9
CCOC(=O)c1cnc(SCC(=O)Nc2cc(C(F)(F)F)ccc2N2CCOCC2)nc1N	-17.6	1	4.7	1	3.7	-12.8
Cn1cc(Cl)c(-c2nc3ccccc3[nH]2)n1	-8.0	0.7	31.6	0.4	62.3*	1.5
Cc1cc(NC(=O)CCNS(=O)(=O)c2cc(Br)cnc2N)ccc1Br	1.5	0.6	40.7	0.7	29.5	-23.7
COc1ccc2c(c1)sc1nc(-c3ccccc3)cn12	·	0.1	92.1*	0.2	82.1*	·
COP(=O)(/C=C/c1ccccc1)C(O)c1ccc(F)cc1 (stereo not drawn)	-12.4	1.2	-18.9	0.7	28.9	-4.1
Cc1noc(C)c1COC(=O)c1cccc(S(=O)(=O)N2c3ccccc3CC2C)c1 (stereo not drawn)	-10.0	0.2	80.1*	0.4	58.6*	-3.5
Cc1ccc(S(=O)(=O)N(CCO)Cc2cc3ccc(C)c(C)c3[nH]c2=O)cc1	-12.7	0.7	29.4	0.9	6.0	-4.7
O=C(c1ccccc1)N1CCN2C(=O)c3ccccc3C12c1ccc(Cl)cc1 (stereo not drawn)	-13.5	0.7	31.1	0.4	62.6*	-8.4
CC(C)=CCSc1nnc(CCNC(=O)OC(C)(C)C)o1	-13.7	0.6	36.3	0.3	66.1*	9.9
CC(C)Cc1nc(N2CCN(C(=O)Cc3ccccc3)CC2)c(C#N)c2c1COC(C)(C)C2	·	0.5	45.5	0.7	27.4	·
CN(C)c1nccc(Nc2ccccc2)c1C#N	-2.9	0.5	48.8	0.5	50.9*	-13.8
CC1(C)OC(=O)C2(Cc3ccccc3N3CCCCC32)C(=O)O1 (stereo not drawn)	-8.1	0.9	12.7	0.4	60.7*	-1.8
O=C(Cc1ccccc1)Nc1ccccc1CO	-2.9	1	0.3	0.8	20.2	0.9
C=CCN(CC=C)c1nc2ccccc2nc1C(C#N)C(=O)OCCOC (stereo not drawn)	-6.2	0.7	28.6	0.9	8.9	-24.1
COc1ccc(N2CCN(c3oc(COc4ccccc4Cl)nc3C#N)CC2)cc1	·	0.4	56.5*	0.6	38.5	·
O=S(=O)(N/N=C/c1ccc(Cl)cc1)c1ccc(Cc2ncc(C(F)(F)F)cc2Cl)s1	-9.6	0.1	91.9*	1	-4.0	-19.5
CC(C)=CCSc1nnc([C@@H](NC(=O)OC(C)(C)C)C(C)C)o1	-9.2	0.6	44.3	0.4	55.2*	-5.4
Cc1ccc(-c2noc(C3CCCN(S(=O)(=O)c4ccc5ccccc5c4)C3)n2)o1 (stereo not drawn)	-2.2	1.3	-31.9	0.7	33.2	8.8
Cc1cc(=O)oc2cc(OCC(O)CN3CCN(c4ccccc4)CC3)ccc12 (stereo not drawn)	-9.9	0.9	5.0	0.9	13.2	-1.7
Cc1ccccc1-c1cc(C(=O)Nc2sc(C)c(C)c2C(N)=O)c2ccccc2n1	-7.3	0	98.0*	0.3	69.1*	22.2
CCCc1nc(N)c(C#N)c(-c2cccnc2)c1CC	-10.8	0.8	23.8	0.4	60.6*	-6.0
COc1ccc(OCC(=O)Nc2ccc(N3CCOCC3)c(Cl)c2)cc1	-5.7	0.4	64.7*	0.5	49.8	15.0
Cc1cc(C)c(C)c(/C=C(/C#N)C(N)=S)c1C	-5.1	0.4	64.6*	0.8	24.5	15.7
SMILES	PLK1 kinase inh	CYP2C9 activ	CYP2C9 inhib	CYP2C19 activ	CYP2C19 inh	Plk1 PBD FP
CC(C)CC(=O)Nc1cccc(-c2nc3ccccc3o2)c1	-6.2	0.3	74.3*	0.7	28.8	-4.5
CC(=O)N(CCC(Cc1ccccc1)c1ccc2c(c1)OCO2)Cc1ccc(Cl)cc1 (stereo not drawn)	2.2	0.2	75.2*	0.2	75.5*	-1.1
COc1ccc(OC)c(C2CC(=O)N3CN(c4cccc(Cl)c4C)CSC3=C2C#N)c1 (stereo not drawn)	-15.3	0	96.8*	0.7	30.9	7.9
Cc1ccc2cc(CCNC(=O)C(C)C)c(=O)[nH]c2c1C	-7.3	0.7	30.0	0.9	5.9	-0.4
Cc1cccc(C)c1Nc1nnc(SCC(=O)NCc2ccco2)s1	-7.7	0.8	19.5	0.3	69.5*	18.0
O=c1c2ccccc2nc2n1CC/C2=C/N1CCN(c2cccc(C(F)(F)F)c2)CC1	-14.5	1.2	-15.9	0.9	8.2	7.1
CCOC(=O)c1sc2ncnc(N3CCN(C(=O)OCC)CC3)c2c1C	·	0.2	75.8*	0.6	36.9	·
Nc1nc2ccc(O)cc2s1	-9.3	·	·	·	·	13.5
CCCCCCN1N=C(C)C(C(=O)c2ccc(Cl)cc2)C1=O (stereo not drawn)	-1.4	0.4	59.7*	1	0.6	-15.8
CCOc1ccc(N(CC(=O)NCc2ccccc2OC)S(C)(=O)=O)cc1	-8.2	0.9	13.5	0.8	21.0	-0.3
O=C(Nc1ccc(Cl)c(Cl)c1)OCc1cncs1	8.9	0	96.7*	0	99.4*	-6.5
Cc1ccc(-c2nc3cnccn3c2Nc2ccc3c(c2)OCCO3)o1	·	0.3	72.5*	0.1	87.4*	·
O=C(Nc1ccc(-c2nc3c(ccc4ccccc43)o2)cc1)c1ccco1	-11.9	1.5	-45.2	0.8	15.8	-0.5
Cc1ccc(N(CC(=O)N2CCOCC2)S(C)(=O)=O)cc1C	-7.2	1	2.6	1	-1.1	-8.6
COC(=O)c1cccc(N(C(=O)CNC(=O)c2ccco2)C(C(=O)NC2CCCC2)c2ccco2)c1 (stereo not drawn)	-12.1	0.4	64.4*	0.7	25.2	12.7
c1ccc2c(c1)nc(N1CCOCC1)c1c3ccccc3[nH]c21	-18.9	0.8	15.4	0.8	15.2	-17.0
COc1cc(/C=C2/N=C(c3ccccc3F)OC2=O)cc(Cl)c1OS(C)(=O)=O	-6.9	0.7	26.5	0.9	14.9	-17.4
Cc1nc([N+](=O)[O-])c(Br)n1CC(=O)c1ccc(Br)cc1	-7.8	0.5	54.4*	0.8	18.2	11.3
CCC(CC)c1nnc(NC(=O)c2c(C)nn(Cc3ccccc3Cl)c2C)s1	-10.6	0.5	52.3*	0.8	18.6	-9.1
C=C(C)Cn1c(-c2ccc(OC)cc2)nc2ccccc21	-11.0	0	96.5*	0.1	90.1*	-0.2
CCOC(=O)c1sc2nc(CC(=O)OC)nc(NCc3ccc(F)cc3)c2c1C	-4.6	0.8	17.7	0.8	17.7	9.6
Cc1cc(N2CCOCC2)nc2ccc(NC(=O)CCC(=O)N3CCCC(C)C3)cc12 (stereo not drawn)	-8.8	1.1	-8.4	1	1.6	-23.7
